We go through 21 molecules from PubChem BioAssay.

The structures appear in SMILES notation. Unmarked numbers belong to inactive results. For part of these data: Potency and affinity values are given separately. Activity calls are given as the source filed them. Unless noted, how the calls were made is not given here.

Assay [1] in a line: antimalarial activity against Dd2 strain (AID 2302;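 active means growth inhibition above 50% at the single 2 µM test dose, taken to imply half-maximal potency below 2 µM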;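 further: 0% = DMSO untreated growth and 100% = chloroquine plus artemisinin killed control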). The settings on record: P. falciparum Dd2 in RBCs, LDH growth readout, 72 h; at 2 µM; active compounds read high.
Assay [2] can be described thus: human hepatoma cell viability loss – ATP luminescence, cytotoxicity control for P. falciparum antimalarial project, primary screen (AID 2303;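 active means inhibition above 50%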;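 further: 0% = DMSO wells and 100% = digitonin-killed cells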). The note with it: HepG2 viability, 24-48 h, at 10 µM, active compounds read high.
Assay [3] deals with L-lactate dehydrogenase (Plasmodium falciparum (isolate CDC / Honduras)) (UniProt Q27743). Briefly: PfLDH activity inhibition – cell lysate, 3D7 strain, counter-screen for P. falciparum growth inhibition project (AID 2304).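 Further: 0% = vehicle and 100% = reference inhibitor.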 The note with it: P. falciparum 3D7 crude extract, LDH APAD/NBT absorbance; at 2 µM; active compounds read high. Background: A counterscreen serves to expose hits that act by an unwanted route or on another target.

A short description of assay [4]: inhibition of 3D7 malaria parasite growth – strain 3D7 (AID 2306).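 Further: 0% = DMSO wells and 100% = chloroquine plus artemisinin control wells.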 The note with it: P. falciparum 3D7 erythrocytic growth, LDH absorbance, 72 h; at 2 µM; active compounds read high.
Assay [5] concerns the target Calcium-dependent protein kinase 1 (Plasmodium falciparum (isolate 3D7)) (UniProt P62344). The assay can be described thus: PfCDPK1 kinase inhibitors, biochemical, TCAMS library (AID 1159585; cut-off not given, nearly all actives have IC50 up to about 0.98 µM;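 further: inhibitors leave more ATP so luminescence rises with inhibition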). The settings on record: recombinant PfCDPK1, Kinase-Glo ATP depletion luminescence. For orientation: In Kinase-Glo more light means more ATP remaining.
Assay [6] addresses Plasmodium falciparum protein kinase 6 (PK6, PF3D7_1337100) (UniProt Q8IDW1). Briefly: PfPK6 kinase inhibitors, biochemical, TCAMS library (AID 1159586). The note with it: recombinant PfPK6, Kinase-Glo ATP depletion luminescence.
In assay [7] the target is Protein kinase 7 (PK7), Plasmodium falciparum 3D7 (PF3D7_0213400) (UniProt Q7YTF7). The assay can be described thus: inhibition of Plasmodium PK7 catalytic activity – biochemical, TCAMS antimalarial set, Kinase-Glo luminescence (AID 1159587). The note with it: recombinant PfPK7, Kinase-Glo ATP depletion luminescence.
Assay [8] concerns the target Calcium-dependent protein kinase 4 (Plasmodium falciparum (isolate 3D7)) (UniProt Q8IBS5). Briefly: PfCDPK4 kinase inhibitors, biochemical, TCAMS library (AID 1159588; cut-off not given, nearly all actives have IC50 up to about 0.91 µM). The settings on record: recombinant PfCDPK4, Kinase-Glo ATP depletion luminescence.

Sequence of L-lactate dehydrogenase (Plasmodium falciparum (isolate CDC / Honduras)) (Q27743 whole entry, looked up): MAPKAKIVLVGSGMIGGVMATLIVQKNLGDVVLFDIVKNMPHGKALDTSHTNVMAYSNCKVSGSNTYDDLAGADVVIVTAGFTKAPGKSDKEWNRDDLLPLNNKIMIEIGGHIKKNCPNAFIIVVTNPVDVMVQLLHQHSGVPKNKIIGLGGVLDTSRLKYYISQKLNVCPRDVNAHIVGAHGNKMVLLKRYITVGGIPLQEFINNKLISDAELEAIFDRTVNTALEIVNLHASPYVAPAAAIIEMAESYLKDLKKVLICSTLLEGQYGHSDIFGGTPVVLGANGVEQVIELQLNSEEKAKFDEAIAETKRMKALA
Sequence of Calcium-dependent protein kinase 1 (Plasmodium falciparum (isolate 3D7)) (P62344 whole entry, looked up): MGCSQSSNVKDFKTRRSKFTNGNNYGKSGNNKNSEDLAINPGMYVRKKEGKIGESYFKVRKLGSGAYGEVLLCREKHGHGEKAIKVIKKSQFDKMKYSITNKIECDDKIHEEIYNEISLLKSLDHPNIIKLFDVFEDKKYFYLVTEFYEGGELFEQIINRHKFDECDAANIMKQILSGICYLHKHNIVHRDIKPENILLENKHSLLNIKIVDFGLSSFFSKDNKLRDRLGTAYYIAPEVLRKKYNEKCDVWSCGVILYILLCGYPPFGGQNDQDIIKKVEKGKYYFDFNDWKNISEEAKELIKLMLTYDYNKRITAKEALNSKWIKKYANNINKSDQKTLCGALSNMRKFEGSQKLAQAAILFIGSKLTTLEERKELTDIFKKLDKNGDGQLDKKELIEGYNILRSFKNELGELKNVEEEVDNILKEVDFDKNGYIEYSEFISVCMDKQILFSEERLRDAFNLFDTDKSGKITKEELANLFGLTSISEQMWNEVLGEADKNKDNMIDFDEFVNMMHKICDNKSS
Sequence of Calcium-dependent protein kinase 4 (Plasmodium falciparum (isolate 3D7)) (Q8IBS5 whole entry, looked up): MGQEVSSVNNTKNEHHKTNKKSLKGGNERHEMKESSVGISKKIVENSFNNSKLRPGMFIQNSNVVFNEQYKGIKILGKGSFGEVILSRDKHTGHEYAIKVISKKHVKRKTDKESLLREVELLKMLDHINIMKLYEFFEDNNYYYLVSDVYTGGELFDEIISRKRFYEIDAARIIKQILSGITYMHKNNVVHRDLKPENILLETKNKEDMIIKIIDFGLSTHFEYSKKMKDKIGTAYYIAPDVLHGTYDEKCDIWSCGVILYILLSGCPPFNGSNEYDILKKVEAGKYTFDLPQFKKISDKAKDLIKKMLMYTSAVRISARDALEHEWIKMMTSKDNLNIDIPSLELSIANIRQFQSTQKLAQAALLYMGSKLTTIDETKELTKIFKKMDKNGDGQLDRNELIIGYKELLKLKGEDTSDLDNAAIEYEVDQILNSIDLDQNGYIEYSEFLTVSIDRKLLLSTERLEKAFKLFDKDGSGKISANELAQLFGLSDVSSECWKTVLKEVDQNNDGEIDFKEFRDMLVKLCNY
Sequence of Protein kinase 7 (PK7), Plasmodium falciparum 3D7 (PF3D7_0213400) (Q7YTF7 1-343): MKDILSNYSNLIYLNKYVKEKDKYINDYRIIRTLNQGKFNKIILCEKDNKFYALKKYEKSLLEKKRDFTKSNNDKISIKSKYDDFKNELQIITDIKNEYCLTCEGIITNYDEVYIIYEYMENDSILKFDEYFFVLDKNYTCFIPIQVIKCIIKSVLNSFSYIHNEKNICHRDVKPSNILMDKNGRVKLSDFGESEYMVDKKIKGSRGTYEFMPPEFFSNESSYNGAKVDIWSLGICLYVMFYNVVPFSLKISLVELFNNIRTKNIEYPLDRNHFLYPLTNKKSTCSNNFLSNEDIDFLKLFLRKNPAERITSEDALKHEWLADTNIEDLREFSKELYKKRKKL
Sequence of Plasmodium falciparum protein kinase 6 (PK6, PF3D7_1337100) (Q8IDW1 1-305): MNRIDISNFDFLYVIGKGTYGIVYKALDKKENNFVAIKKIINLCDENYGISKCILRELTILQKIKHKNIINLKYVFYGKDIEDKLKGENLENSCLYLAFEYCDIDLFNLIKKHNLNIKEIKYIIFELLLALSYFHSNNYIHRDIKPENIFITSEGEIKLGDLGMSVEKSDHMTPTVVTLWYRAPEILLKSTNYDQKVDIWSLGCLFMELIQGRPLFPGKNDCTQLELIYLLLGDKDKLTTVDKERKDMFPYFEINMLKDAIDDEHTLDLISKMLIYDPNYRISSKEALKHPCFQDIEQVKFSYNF

One may read the inhibition as the drop in the measured response relative to a control, in per cent. As for `Cc1ccc(C(=O)NC2C(=O)NC2c2ccccc2)c(C)c1` (stereo not drawn), the growth inhibition in assay [1] is -1%; in assay [4] it was 90% (active). For the same molecule, the figures for the inhibition in assay [2] and in assay [3] were 7% and -4%, respectively. Besides, the outcome in assay [5], in assay [6], in assay [7] and in assay [8] was inactive.

With `O=S(=O)(Nc1cccc(CCN2CCCCC2CCN2CCCC2)c1)c1ccc(Oc2ccccc2)cc1` (stereo not drawn), the growth inhibition is 1% in assay [1] and 94% (active) in assay [4]. Also, the inhibition in assay [2] is 52% (active); in assay [3], -2%. For the same molecule, the result in assay [5], in assay [6], in assay [7] and in assay [8] was inactive.

On to `CCC(C)(C)c1ccc2nc(N)nc(N)c2c1C`, for which the values for the growth inhibition in assay [1] and in assay [4] were 82% (active) and 91% (active), respectively. Further, the inhibition in assay [2] was 62% (active); in assay [3], 1%. The outcome in assay [5], in assay [6], in assay [7] and in assay [8] was inactive.

In the case of `O=C(Nc1ccccc1)c1ccc(-c2cc3ccncc3cc2OC2CCNCC2)s1`, the growth inhibition is 8% in assay [1] and 100% (active) in assay [4]. In addition, the inhibition in assay [2] was -1%; in assay [3], -2%. The outcome in assay [5], in assay [6], in assay [7] and in assay [8] was inactive.

Take `COc1ccccc1-n1c(-c2ccc3ccccc3c2)csc1=NC(=O)c1ccccc1`: the growth inhibition in assay [1] is 79% (active); in assay [4], 93% (active). The figures for the inhibition in assay [2] and in assay [3] were -6% and -1%, respectively. Also, the result in assay [5], in assay [6], in assay [7] and in assay [8] was inactive.

In the case of `COc1ccc(-c2nonc2NC(=O)c2ccc(OC(C)C)cc2)cc1OC`, the values for the growth inhibition in assay [1] and in assay [4] were 99% (active) and 100% (active), respectively. The inhibition in assay [2] was 11%; in assay [3], -3%. In addition, the outcome in assay [5], in assay [6], in assay [7] and in assay [8] was inactive.

On to `O=C(Nc1ccc(-c2oc(C(=O)NCCc3cccc(Cl)c3)cc2-c2ccncc2)cc1)Nc1cccc(Cl)c1`, for which the growth inhibition in assay [1] was 84% (active); in assay [4], 99% (active). Moreover, the figures for the inhibition in assay [2] and in assay [3] were 13% and -1%, respectively. The outcome in assay [5], in assay [6], in assay [7] and in assay [8] was inactive.

`CCNc1nc(OCC(F)(F)F)nc(N(c2ccccc2)c2ccccc2)n1`: the growth inhibition in assay [1] was 83% (active); in assay [4] it was 100% (active). Besides, the figures for the inhibition in assay [2] and in assay [3] were 5% and 1%, respectively. For the same molecule, the result in assay [5], in assay [6], in assay [7] and in assay [8] was inactive.

For `CC(C)c1sc(N2CCN(C)CC2)nc1C(=O)Nc1ccc(F)cc1C(F)(F)F`, the growth inhibition in assay [1] was 99% (active); in assay [4], 101% (active). Moreover, the figures for the inhibition in assay [2] and in assay [3] were 3% and 4%, respectively. The outcome in assay [5], in assay [6], in assay [7] and in assay [8] was inactive.

With `O=C(Nc1ccc(S(=O)(=O)N2CCCCC2)cc1)c1cc(-c2ccccc2O)n[nH]1`, the growth inhibition was 81% (active) in assay [1] and 94% (active) in assay [4]. In addition, the results for the inhibition in assay [2] and in assay [3] were 13% and -2%, respectively. For the same molecule, the outcome in assay [5], in assay [6], in assay [7] and in assay [8] was inactive.

As for `CN1CCN(c2cc3c(cc2Cl)CCN3C(=O)Nc2ccc(NC(=O)c3ccc(C(F)(F)F)cc3)cc2)CC1`, the growth inhibition in assay [1] is 99% (active); in assay [4], 100% (active). Moreover, the inhibition in assay [2] was 98% (active); in assay [3], -4%. Besides, the outcome in assay [5], in assay [6], in assay [7] and in assay [8] was inactive.

Turning to `CC1(CCCCN2CCC(Oc3ccc(F)cc3F)CC2)C(=O)Nc2ccccc21` (stereo not drawn), the growth inhibition in assay [1] was 6%; in assay [4], 99% (active). In addition, the inhibition was 6% in assay [2] and -6% in assay [3]. In addition, the outcome in assay [5], in assay [6], in assay [7] and in assay [8] was inactive.

Take `COc1ccc2nccc([C@@H](O)CN3CCC(NCc4ccc5cccc(O)c5n4)CC3)c2c1`: the results for the growth inhibition in assay [1] and in assay [4] were 40% and 93% (active), respectively. Also, the figures for the inhibition in assay [2] and in assay [3] were 10% and 1%, respectively. Also, the outcome in assay [5], in assay [6], in assay [7] and in assay [8] was inactive.

`COc1ccc2nccc(N3CCC(CCNCc4ccc5c(n4)NC(=O)CS5)CC3)c2n1`: the growth inhibition is 75% (active) in assay [1] and 102% (active) in assay [4]. Besides, the inhibition was 32% in assay [2] and -1% in assay [3]. For the same molecule, the result in assay [5], in assay [6], in assay [7] and in assay [8] was inactive.

For the molecule `CCN(CC)CCCNc1ncc2c(-c3ccc(NC(=O)Nc4cc(C(F)(F)F)ccc4F)cc3)nn(C)c2n1`, the growth inhibition in assay [1] is 74% (active); in assay [4], 99% (active). Besides, the values for the inhibition in assay [2] and in assay [3] were 81% (active) and -3%, respectively. The result in assay [5], in assay [6], in assay [7] and in assay [8] was inactive.

For the molecule `COc1cc(OC)c(NC(=O)C2c3ccccc3C(=O)N(CC(C)C)C2c2cccs2)cc1Cl` (stereo not drawn), the growth inhibition in assay [1] and in assay [4] was 100% (active) in each case. For the same molecule, the inhibition in assay [2] was 9%; in assay [3], -1%. Further, the result in assay [5], in assay [6], in assay [7] and in assay [8] was inactive.

For the molecule `COc1ccc(-c2nc3cccnc3n2CC(=O)Nc2c(C)cc(C)cc2C)c(OC)c1`, the growth inhibition was 21% in assay [1] and 91% (active) in assay [4]. Moreover, the inhibition was 77% (active) in assay [2] and 1% in assay [3]. The result in assay [5], in assay [6], in assay [7] and in assay [8] was inactive.

In the case of `CC(=O)Nc1ccc(C(=O)Nc2cccc(-c3ccc(-c4nc5ccc(F)cc5[nH]4)cc3)c2)cn1`, the growth inhibition in assay [1] and in assay [4] was 99% (active) in each case. The inhibition in assay [2] was 10%; in assay [3], -6%. The outcome in assay [5], in assay [6], in assay [7] and in assay [8] was inactive.

Take `Cc1cc(N2CCC(C)CC2)nc2cc(O)ccc12`: the growth inhibition in assay [1] is 41%; in assay [4], 89% (active). In addition, the inhibition is 31% in assay [2] and -1% in assay [3]. Besides, the result in assay [5], in assay [6], in assay [7] and in assay [8] was inactive.

Turning to `NC(N)=Nc1nc(-c2cccc(NC(=O)NCc3cccc4ccccc34)c2)cs1`, the growth inhibition in assay [1] was 32%; in assay [4] it was 101% (active). Also, the inhibition in assay [2] is 14%; in assay [3], 5%. The result in assay [5], in assay [6], in assay [7] and in assay [8] was inactive.

`Cc1[nH]c(C)c(-c2ccc(S(=O)(=O)c3ccc(Cl)cc3)cc2)c(=O)c1Cl`: the growth inhibition in assay [1] is 96% (active); in assay [4], 98% (active). Moreover, the inhibition in assay [2] was -5%; in assay [3], 9%. The outcome in assay [5], in assay [6], in assay [7] and in assay [8] was inactive.
